# Source: article PMC7862700, “An all-to-all approach to the identification of sequence-specific readers for epigenetic DNA modifications on cytosine”
# Assays:
# Assay in all cases: DAPPL (digital affinity profiling via proximity ligation, sequencing); 10 mM Tris-HCl pH 7.5, 50 mM NaCl, 1 mM DTT, 4% glycerol, room temperature, 30 min; GST-TFs on glutathione beads, 16-mer random dsDNA library, 0.1% formaldehyde crosslink after washing; high values mean tight binding
# FEV = target: T1, FEV (Homo sapiens, UniProt Q99581 1-238); settings: protein: recombinant; tags: N-terminal GST; dsDNA, one strand shown
# T1 sequence: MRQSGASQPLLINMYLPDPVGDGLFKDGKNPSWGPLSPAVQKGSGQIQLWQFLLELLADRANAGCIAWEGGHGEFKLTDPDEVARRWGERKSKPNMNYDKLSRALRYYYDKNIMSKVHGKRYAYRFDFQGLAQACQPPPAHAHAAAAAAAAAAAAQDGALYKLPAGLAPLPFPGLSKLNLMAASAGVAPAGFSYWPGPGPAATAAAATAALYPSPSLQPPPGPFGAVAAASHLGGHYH
# Outline: (§1)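 Binding signal is given per hexamer as its read frequency for a factor divided by its frequency in the tag-only sample. GST-fused human transcription factors were expressed in yeast, captured on glutathione beads, barcoded with DNA and pooled with that sample, then incubated with 200 nmole of a 16-mer random double-stranded DNA library in Tris/NaCl/DTT/glycerol buffer for 30 min at room temperature. The pools were then washed, crosslinked, proximity-ligated, amplified by PCR and sequenced on an Illumina NextSeq500.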
# ETV5 = ETV5 (Homo sapiens, UniProt P41161 1-510); settings: protein: recombinant; tags: N-terminal GST; dsDNA, one strand shown
# Outline: as §1
# HSF1 = HSF1 (Homo sapiens, UniProt Q00613 1-529); settings: protein: recombinant; tags: N-terminal GST; chain copies: 3; dsDNA, one strand shown
# Outline: as §1
# SPIC = target: T2, SPIC (Homo sapiens, UniProt Q8N5J4 1-248); settings: protein: recombinant; tags: N-terminal GST; dsDNA, one strand shown
# T2 sequence: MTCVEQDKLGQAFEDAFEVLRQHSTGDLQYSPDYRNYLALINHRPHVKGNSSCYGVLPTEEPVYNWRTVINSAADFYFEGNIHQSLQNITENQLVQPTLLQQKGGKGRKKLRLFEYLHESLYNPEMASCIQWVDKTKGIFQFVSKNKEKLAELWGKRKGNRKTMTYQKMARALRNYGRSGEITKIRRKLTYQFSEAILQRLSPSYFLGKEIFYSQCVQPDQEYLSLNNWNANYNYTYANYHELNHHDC
# Outline: as §1
# ELF4 = ELF4 (Homo sapiens, UniProt Q99607 1-663); settings: protein: recombinant; tags: N-terminal GST; dsDNA, one strand shown
# Outline: as §1
# ELK4 = target: T3, ELK4 (Homo sapiens, UniProt P28324-2 1-405); settings: protein: recombinant; tags: N-terminal GST; dsDNA, one strand shown
# T3 sequence: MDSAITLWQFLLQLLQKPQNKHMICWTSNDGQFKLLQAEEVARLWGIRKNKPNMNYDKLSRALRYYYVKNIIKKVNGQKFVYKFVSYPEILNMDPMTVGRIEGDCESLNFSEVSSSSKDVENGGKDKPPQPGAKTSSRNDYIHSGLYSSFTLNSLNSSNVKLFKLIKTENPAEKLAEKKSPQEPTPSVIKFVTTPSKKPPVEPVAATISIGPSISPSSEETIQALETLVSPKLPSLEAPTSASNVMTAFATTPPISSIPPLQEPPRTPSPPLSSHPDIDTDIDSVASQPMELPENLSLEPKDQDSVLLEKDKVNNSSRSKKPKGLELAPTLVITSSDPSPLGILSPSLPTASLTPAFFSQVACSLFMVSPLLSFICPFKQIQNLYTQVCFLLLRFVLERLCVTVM
# Outline: as §1
# ETV2 = target: T4, ETV2 (Homo sapiens, UniProt O00321 1-342); settings: protein: recombinant; tags: N-terminal GST; dsDNA, one strand shown
# T4 sequence: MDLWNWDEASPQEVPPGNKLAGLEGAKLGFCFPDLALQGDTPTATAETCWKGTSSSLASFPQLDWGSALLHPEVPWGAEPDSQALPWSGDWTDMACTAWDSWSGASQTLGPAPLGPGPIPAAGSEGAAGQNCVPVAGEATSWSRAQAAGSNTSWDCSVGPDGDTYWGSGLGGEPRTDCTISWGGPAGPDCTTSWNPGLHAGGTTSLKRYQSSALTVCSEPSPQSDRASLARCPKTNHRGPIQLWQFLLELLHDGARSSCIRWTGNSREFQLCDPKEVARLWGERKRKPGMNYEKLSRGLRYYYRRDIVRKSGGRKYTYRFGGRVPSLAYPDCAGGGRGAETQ
# Outline: as §1
# ELF3 = target: T5, ELF3 (Homo sapiens, UniProt P78545 1-371); settings: protein: recombinant; tags: N-terminal GST; dsDNA, one strand shown
# T5 sequence: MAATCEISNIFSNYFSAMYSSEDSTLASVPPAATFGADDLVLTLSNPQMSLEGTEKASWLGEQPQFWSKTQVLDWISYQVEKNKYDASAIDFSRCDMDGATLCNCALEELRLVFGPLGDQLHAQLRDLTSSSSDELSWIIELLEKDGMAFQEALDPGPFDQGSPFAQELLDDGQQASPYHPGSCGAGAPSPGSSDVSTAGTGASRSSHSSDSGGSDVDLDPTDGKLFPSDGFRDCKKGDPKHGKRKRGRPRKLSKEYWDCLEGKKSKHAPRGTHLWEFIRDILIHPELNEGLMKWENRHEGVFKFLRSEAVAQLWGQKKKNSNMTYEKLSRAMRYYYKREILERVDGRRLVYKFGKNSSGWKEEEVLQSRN
# Outline: as §1
# CRX = CRX (Homo sapiens, UniProt O43186 1-299); settings: protein: recombinant; tags: N-terminal GST; dsDNA, one strand shown
# Outline: as §1
# ETV1 = ETV1 (Homo sapiens, UniProt P50549 1-477); settings: protein: recombinant; tags: N-terminal GST; dsDNA, one strand shown
# Outline: as §1
# ERF = target: T6, ERF (Homo sapiens, UniProt P50548 1-548); settings: protein: recombinant; tags: N-terminal GST; dsDNA, one strand shown
# T6 sequence: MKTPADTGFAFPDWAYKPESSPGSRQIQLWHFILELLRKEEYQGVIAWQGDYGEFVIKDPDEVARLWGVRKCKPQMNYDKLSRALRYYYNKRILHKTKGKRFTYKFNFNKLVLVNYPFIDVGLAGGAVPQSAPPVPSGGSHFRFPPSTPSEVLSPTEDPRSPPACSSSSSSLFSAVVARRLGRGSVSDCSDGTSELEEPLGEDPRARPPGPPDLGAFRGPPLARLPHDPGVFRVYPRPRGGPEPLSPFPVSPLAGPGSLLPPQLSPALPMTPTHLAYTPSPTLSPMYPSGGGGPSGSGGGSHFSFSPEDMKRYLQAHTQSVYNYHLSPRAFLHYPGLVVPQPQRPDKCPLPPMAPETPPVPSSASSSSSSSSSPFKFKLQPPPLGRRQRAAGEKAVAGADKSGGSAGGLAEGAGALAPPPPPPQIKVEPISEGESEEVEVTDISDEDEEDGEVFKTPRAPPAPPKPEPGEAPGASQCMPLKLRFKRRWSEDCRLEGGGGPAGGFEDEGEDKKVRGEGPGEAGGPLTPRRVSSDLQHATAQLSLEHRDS
# Outline: as §1
# ETV3L = target: T7, ETV3L (Homo sapiens, UniProt Q6ZN32 1-361); settings: protein: recombinant; tags: N-terminal GST; dsDNA, one strand shown
# T7 sequence: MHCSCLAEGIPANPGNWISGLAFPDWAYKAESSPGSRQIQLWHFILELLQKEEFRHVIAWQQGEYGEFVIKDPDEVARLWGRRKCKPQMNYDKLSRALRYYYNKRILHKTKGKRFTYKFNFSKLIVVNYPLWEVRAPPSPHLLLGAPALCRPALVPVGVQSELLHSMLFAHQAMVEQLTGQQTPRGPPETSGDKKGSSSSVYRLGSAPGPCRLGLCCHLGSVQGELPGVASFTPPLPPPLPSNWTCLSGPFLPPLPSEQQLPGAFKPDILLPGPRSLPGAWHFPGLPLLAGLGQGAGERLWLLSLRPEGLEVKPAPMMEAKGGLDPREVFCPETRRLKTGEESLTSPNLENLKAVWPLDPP
# Outline: as §1
# ETS2 = target: T8, ETS2 (Homo sapiens, UniProt P15036 1-469); settings: protein: recombinant; tags: N-terminal GST; dsDNA, one strand shown
# T8 sequence: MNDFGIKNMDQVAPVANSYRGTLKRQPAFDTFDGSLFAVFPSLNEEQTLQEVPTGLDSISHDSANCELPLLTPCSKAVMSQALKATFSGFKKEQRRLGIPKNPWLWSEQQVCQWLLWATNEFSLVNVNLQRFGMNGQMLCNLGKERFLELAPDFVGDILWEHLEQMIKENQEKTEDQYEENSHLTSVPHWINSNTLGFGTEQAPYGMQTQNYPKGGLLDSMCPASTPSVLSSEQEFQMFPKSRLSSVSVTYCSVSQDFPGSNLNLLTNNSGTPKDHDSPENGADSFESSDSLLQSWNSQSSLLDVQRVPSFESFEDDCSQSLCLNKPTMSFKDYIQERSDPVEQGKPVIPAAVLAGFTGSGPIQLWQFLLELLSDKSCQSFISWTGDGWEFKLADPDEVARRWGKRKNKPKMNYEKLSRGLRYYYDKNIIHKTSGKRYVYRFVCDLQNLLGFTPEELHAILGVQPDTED
# Outline: as §1
# SPDEF = target: T9, SPDEF (Homo sapiens, UniProt O95238 1-335); settings: protein: recombinant; tags: N-terminal GST; dsDNA, one strand shown
# T9 sequence: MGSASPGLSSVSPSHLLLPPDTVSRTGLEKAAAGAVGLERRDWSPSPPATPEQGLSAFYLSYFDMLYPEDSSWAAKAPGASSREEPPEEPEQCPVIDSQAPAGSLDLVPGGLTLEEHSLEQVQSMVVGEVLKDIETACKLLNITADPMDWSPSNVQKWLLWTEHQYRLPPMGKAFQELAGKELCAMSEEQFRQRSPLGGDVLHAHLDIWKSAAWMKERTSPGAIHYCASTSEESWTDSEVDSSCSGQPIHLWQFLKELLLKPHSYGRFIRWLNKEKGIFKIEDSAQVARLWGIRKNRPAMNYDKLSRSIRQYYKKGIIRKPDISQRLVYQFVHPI
# Outline: as §1
# ETV7 = target: T10, ETV7 (Homo sapiens, UniProt Q9Y603 1-341); settings: protein: recombinant; tags: N-terminal GST; dsDNA, one strand shown
# T10 sequence: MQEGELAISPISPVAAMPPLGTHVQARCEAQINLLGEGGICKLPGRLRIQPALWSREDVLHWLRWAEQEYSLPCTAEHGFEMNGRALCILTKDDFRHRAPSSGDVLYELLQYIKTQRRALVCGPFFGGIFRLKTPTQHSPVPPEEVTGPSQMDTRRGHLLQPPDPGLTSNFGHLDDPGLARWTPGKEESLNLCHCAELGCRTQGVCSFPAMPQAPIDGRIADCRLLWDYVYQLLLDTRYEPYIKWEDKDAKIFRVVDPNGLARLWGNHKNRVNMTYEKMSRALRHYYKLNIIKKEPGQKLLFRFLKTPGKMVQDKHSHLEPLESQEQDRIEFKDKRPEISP
# Outline: as §1
# ELF5 = target: T11, ELF5 (Homo sapiens, UniProt Q9UKW6-2 1-255); settings: protein: recombinant; tags: N-terminal GST; dsDNA, one strand shown
# T11 sequence: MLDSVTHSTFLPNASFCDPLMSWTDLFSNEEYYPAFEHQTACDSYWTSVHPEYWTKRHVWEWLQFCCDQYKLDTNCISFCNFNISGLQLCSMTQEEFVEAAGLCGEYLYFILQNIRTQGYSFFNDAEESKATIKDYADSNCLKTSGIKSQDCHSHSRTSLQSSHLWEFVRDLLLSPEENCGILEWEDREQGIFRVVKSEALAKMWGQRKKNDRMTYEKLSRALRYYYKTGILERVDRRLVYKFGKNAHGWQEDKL
# Outline: as §1
# ETV3 = target: T12, ETV3 (Homo sapiens, UniProt P41162-2 1-143); settings: protein: recombinant; tags: N-terminal GST; dsDNA, one strand shown
# T12 sequence: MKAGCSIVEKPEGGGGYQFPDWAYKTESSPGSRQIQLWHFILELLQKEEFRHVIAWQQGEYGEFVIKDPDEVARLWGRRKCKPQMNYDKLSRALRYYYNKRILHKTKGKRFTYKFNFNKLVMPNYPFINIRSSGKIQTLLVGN
# Outline: as §1
# ETV6 = ETV6 (Homo sapiens, UniProt P41212 1-452); settings: protein: recombinant; tags: N-terminal GST; dsDNA, one strand shown
# Outline: as §1
# Sequence of HSF1 (Q00613 whole entry): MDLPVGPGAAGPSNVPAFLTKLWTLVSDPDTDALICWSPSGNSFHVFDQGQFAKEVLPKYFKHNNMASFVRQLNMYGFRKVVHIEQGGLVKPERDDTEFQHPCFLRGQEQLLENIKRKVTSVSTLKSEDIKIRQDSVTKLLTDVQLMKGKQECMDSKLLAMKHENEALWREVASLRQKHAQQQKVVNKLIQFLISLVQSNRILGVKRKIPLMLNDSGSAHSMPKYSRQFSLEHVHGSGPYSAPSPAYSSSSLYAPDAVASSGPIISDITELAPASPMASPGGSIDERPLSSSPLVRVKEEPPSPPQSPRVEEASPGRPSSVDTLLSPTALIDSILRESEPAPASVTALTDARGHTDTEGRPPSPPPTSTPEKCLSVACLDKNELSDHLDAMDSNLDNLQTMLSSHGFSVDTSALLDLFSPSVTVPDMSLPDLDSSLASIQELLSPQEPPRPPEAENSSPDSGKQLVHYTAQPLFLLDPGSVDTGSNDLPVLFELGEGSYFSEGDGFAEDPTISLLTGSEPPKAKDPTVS
# Sequence of ETV5 (P41161 whole entry): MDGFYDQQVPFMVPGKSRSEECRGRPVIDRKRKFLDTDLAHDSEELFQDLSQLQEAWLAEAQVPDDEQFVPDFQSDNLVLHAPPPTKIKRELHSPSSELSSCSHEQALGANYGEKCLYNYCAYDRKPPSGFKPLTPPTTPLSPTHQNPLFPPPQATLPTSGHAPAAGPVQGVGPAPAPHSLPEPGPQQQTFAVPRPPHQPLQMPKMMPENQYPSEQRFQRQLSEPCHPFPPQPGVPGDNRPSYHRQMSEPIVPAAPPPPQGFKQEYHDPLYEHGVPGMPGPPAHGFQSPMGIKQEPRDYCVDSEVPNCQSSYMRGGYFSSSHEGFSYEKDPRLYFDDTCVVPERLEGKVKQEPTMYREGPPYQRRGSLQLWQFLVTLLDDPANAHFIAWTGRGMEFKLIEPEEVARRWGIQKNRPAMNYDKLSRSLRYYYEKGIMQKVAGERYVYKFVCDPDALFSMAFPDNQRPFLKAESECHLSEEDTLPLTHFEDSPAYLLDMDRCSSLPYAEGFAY
# Sequence of CRX (O43186 whole entry): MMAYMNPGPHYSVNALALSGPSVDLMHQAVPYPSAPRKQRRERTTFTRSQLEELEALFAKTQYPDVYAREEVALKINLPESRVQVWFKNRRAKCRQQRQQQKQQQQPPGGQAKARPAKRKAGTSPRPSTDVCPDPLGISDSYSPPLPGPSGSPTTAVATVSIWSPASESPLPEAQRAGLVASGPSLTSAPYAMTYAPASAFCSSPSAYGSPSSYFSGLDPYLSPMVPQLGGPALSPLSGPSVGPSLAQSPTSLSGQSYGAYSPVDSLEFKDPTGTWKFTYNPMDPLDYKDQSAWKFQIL
# Sequence of ETV1 (P50549 whole entry): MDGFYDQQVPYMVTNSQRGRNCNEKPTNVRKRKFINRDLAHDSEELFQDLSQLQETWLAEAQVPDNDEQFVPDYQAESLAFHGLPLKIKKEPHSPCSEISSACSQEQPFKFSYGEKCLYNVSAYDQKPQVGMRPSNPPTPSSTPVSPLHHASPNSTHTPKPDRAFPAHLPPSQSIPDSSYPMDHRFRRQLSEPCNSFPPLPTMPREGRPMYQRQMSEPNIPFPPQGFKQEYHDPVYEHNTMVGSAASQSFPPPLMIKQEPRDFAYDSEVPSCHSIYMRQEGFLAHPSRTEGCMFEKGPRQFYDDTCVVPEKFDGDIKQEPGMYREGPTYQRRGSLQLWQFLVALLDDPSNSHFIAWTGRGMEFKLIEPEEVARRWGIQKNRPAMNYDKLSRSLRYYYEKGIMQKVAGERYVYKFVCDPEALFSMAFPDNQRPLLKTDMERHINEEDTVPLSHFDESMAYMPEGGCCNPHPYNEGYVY
# Sequence of ELF4 (Q99607 whole entry): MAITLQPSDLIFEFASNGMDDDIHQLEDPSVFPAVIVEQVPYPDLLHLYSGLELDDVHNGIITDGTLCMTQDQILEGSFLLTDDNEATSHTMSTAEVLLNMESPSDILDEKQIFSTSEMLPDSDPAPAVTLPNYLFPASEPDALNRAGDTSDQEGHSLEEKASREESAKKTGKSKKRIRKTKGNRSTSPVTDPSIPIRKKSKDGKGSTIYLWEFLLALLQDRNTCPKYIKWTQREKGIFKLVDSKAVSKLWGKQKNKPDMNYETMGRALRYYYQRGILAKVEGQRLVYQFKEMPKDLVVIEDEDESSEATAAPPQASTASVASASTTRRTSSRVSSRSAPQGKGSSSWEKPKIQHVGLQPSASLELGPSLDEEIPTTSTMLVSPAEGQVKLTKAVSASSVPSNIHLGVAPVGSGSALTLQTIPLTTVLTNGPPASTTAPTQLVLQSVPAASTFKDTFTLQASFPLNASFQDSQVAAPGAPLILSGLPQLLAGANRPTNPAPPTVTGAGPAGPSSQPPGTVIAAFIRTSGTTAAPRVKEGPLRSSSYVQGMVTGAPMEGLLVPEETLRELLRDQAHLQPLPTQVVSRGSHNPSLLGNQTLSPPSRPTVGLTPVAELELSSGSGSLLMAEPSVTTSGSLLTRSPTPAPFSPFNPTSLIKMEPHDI
# Sequence of ETV6 (P41212 whole entry): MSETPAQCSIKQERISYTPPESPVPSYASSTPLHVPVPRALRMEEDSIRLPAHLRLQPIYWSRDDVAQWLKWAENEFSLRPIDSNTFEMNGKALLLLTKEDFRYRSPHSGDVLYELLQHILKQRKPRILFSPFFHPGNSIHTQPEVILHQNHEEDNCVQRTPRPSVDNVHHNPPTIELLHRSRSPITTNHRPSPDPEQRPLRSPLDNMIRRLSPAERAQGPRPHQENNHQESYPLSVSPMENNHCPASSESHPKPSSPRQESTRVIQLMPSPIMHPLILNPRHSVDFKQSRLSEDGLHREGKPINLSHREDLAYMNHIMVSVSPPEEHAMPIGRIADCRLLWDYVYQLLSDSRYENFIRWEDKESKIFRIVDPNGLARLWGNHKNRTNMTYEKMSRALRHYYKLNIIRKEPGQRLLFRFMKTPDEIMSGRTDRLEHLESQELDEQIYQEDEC
sequence,measurement,setting,value
TATGCC,binding signal,FEV,"1.13 fold enrichment (6-mer frequency, TF over GST control)"
same,binding signal,ETV5,"1.18 fold enrichment (6-mer frequency, TF over GST control)"
same,binding signal,HSF1,"1.06 fold enrichment (6-mer frequency, TF over GST control)"
same,binding signal,SPIC,"1.28 fold enrichment (6-mer frequency, TF over GST control)"
same,binding signal,ELF4,"1.15 fold enrichment (6-mer frequency, TF over GST control)"
same,binding signal,ELK4,"1.17 fold enrichment (6-mer frequency, TF over GST control)"
same,binding signal,ETV2,"1.05 fold enrichment (6-mer frequency, TF over GST control)"
same,binding signal,ELF3,"1.01 fold enrichment (6-mer frequency, TF over GST control)"
same,binding signal,CRX,"1.18 fold enrichment (6-mer frequency, TF over GST control)"
same,binding signal,ETV1,"1.28 fold enrichment (6-mer frequency, TF over GST control)"
same,binding signal,ERF,"1.16 fold enrichment (6-mer frequency, TF over GST control)"
same,binding signal,ETV3L,"1.12 fold enrichment (6-mer frequency, TF over GST control)"
same,binding signal,ETS2,"1.21 fold enrichment (6-mer frequency, TF over GST control)"
same,binding signal,SPDEF,"1.23 fold enrichment (6-mer frequency, TF over GST control)"
same,binding signal,ETV7,"1.19 fold enrichment (6-mer frequency, TF over GST control)"
same,binding signal,ELF5,"1.14 fold enrichment (6-mer frequency, TF over GST control)"
same,binding signal,ETV3,"1.17 fold enrichment (6-mer frequency, TF over GST control)"
same,binding signal,ETV6,"1.22 fold enrichment (6-mer frequency, TF over GST control)"
